ALDH1A1 block: inhibitors of human aldehyde dehydrogenase 1A1. Purified ALDH1A1, NADH fluorescence, propionaldehyde substrate. P00352. AID 1030. hit rate 7.3% among 220,000. Potency, µM (top dose mostly 75.3 µM), actives largely listed as inhibitors
Target sequence (P00352 whole entry, looked up): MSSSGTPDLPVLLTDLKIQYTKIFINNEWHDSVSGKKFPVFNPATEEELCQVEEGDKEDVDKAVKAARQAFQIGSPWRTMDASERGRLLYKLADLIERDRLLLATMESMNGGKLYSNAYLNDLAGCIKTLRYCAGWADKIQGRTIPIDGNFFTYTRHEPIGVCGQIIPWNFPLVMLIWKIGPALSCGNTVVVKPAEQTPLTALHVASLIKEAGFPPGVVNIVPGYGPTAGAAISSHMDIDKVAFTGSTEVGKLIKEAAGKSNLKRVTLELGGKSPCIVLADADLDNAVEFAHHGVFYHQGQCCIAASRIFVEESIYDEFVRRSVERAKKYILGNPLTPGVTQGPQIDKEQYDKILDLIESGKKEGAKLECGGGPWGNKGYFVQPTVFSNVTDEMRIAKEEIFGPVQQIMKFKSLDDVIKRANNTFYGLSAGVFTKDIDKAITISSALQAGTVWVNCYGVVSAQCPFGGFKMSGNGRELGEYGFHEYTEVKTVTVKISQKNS
HPGD inh: HPGD (human) dehydrogenase inhibition. Potency, µM, actives largely listed as inhibitors. P15428. purified HPGD, NADH fluorescence kinetic, PGE2 substrate. hit rate 4.3% among 150,000
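NADH formation kinetics: reaction with 30 uM PGE2 and 1 mM NAD+ (final), 20 nM enzyme, Tris-HCl pH 8 with Tween 20, after 15 min compound preincubation at room temperature. Fluorescence change, last versus first of five reads.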
PNC inhibitor: inhibitors of perinucleolar compartment assembly | PC3M PTB-GFP, PNC prevalence imaging, 16 h; active compounds read low | activity change (PNC), negative = inhibition, % at 10 µM | hit rate 3.1% among 140,000;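 active = readout at or below -70, meaning at least 70% loss of cells showing the perinucleolar compartment, a nuclear body marking cancer cells; inconclusive = readout between -30 and a set limit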
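Read-out is percentage of cells bearing a perinucleolar compartment, from automated 20x imaging of fixed, Hoechst-stained PC3M PTB-GFP cells. Cells were seeded 4 h, then exposed 16 h to compound (23 nl of library stock) in duplicate plates.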
Hits are given with their value; n = inactive; u = inconclusive; x = no result given; [ ] = dose if it differs, or a comment. This is a sample that favours compounds with a hit; in the whole collection about 11% have one here. Unless noted, calls follow the shape of the dose curve; as a rule, active = well fitted inhibition curve with a large enough effect (not every such curve was filed as active); inconclusive = small, poorly fitted or top-dose-only effect, or another doubt; inactive = no such curve, though single readings can be large or run the other way.

SMILES	ALDH1A1 block	HPGD inh	PNC inhibitor
COc1cccc(C(=O)NCC(=O)OCc2ccc(F)cc2Cl)c1	n	n	n
CCCCSc1nnc2nc(C)cc(C)n12	n	n	n
C=CCn1c(=O)n(CC=C)c(=O)n(CC=C)c1=O	n	n	x
Cn1cc(CN2CCc3c([nH]c4ccccc34)C2C(C)(C)C)cn1 (stereo not drawn)	n	x	x
Cc1ccc(C(=O)OCC(=O)NCc2cccs2)cc1	n	u	n
CCc1cccc(NS(=O)(=O)c2c(C)n[nH]c2C)c1	n	n	-100
CC(C)(C)OC(=O)N1CCC[C@H]1c1nnc(SCc2c(Cl)cccc2Cl)o1	u	n	n
COc1ccccc1/C=C1\SC(=S)N(CCC(=O)NC2=NCCS2)C1=O	u	n	n
C=CCc1ccc(OCCOCCOc2ccc(C)cc2[N+](=O)[O-])c(OC)c1	25µM	u	n
C=CC[C@@H]1C=C[C@@H](O/N=C2/C[C@@H](O)[C@@H](O)[C@@H]3[C@@H]4C(=O)N(CC)C(=O)[C@H]4CC[C@@H]23)[C@@H](CO)O1	n[13.5 µM]	x	x
O=C(Nc1nn[nH]n1)c1nc(-c2ccccc2)cc(=O)[nH]1	n[13.5 µM]	n	x
Cc1c(N=C2NN=C(c3ccc(Cl)cc3)CS2)c(=O)n(-c2ccccc2)n1C	18µM	x	x
COC(=O)[C@@]1(Cc2ccc(OC)cc2)[C@H]2c3cc(C(=O)N4CCCC4)n(C[C@H](O)CO)c3C[C@H]2CN1C(=O)c1ccccc1	n	n	x
CN(C)c1cccc(C(=O)OCC(=O)NCc2ccco2)c1	n	n	n
COCc1cc(=O)[nH]c(/N=C(\N)Nc2ccccc2C)n1	n	n	n
COc1ccccc1N1CCN(C2CCN(C(=O)COc3cccc(C)c3)CC2)CC1	n	n	u
c1ccc(-c2ccc(-c3ccccn3)nn2)nc1	20µM	25.1µM	n
COc1cc(/C=C/C(=O)c2ccc(C)cc2)ccc1OCC#N	13µM	n	u
O=C(NCC1CCCO1)c1ccc2c(=O)n(Cc3ccc(Cl)cc3)c(=S)[nH]c2c1 (stereo not drawn)	n	x	x
COc1ccc(CCn2c(-c3ccncc3)n[nH]c2=S)cc1OC	n	x	x
COc1ccc2nc(NC(=O)CSC3=NCCS3)sc2c1	n	n	u
Cc1ccc(-c2nn(-c3ccccc3)cc2NC(=O)CCl)cc1	20µM	x	x
Cc1c(C(=O)OCC(=O)N2CC(=O)Nc3ccccc32)oc2ccc(Br)cc12	n	n	n
CCN(CC)S(=O)(=O)c1ccc(C)c(NC(=S)NNC(=O)C2CC2)c1	8.91µM	n	u
c1csc(CN2CCOCC2)c1	n	n	n
SMILES	ALDH1A1 block	HPGD inh	PNC inhibitor
COc1ccccc1-n1cnc2cc(NCc3cccs3)ccc21	u	u	-80.5
OC(CNCCc1ccccc1)c1ccccc1 (stereo not drawn)	n	n	n
CCCN1C(=O)SC(CC(=O)Nc2ccc(C)cc2)C1=O (stereo not drawn)	22.4µM	n	-100.0
CCOc1ccc(-n2c(=S)sc3c(=O)[nH]c(SCC(=O)C(C)(C)C)nc32)cc1	7.08µM	x	x
CSc1nc(N)c2ncn([C@H]3O[C@H](COP(=O)(O)OP(=O)(O)O)[C@@H](O)[C@@H]3O)c2n1	n	n	x
CSCCC(NC(=O)OC(C)(C)C)C(=O)Oc1ccc2c(=O)c(-c3ccc4c(c3)OCCO4)coc2c1 (stereo not drawn)	25.1µM	n	n
COc1ccc(CCNC(=O)CSc2nc(O)c(C(C)C)c(=O)[nH]2)cc1OC	n	n	n
COc1ccc(NC(=O)N2CCCC3(CCN(C(=O)c4csnn4)CC3)C2)cc1	n	n	x
C=CCSc1n[nH]c(-c2ccc(OCCCC)cc2)n1	n	16µM	n
CCOC(=O)C1=C(c2ccccc2)N=C2SCC(=O)N2C1c1ccc2c(c1)OCO2 (stereo not drawn)	13µM	n	u
Cc1ccc(NCC(=O)N/N=C/c2cccc(Oc3ccccc3)c2)cc1	u	n	n
COc1cc(OC)cc(C(=O)N2CCC(n3c(C)nc4cc(F)ccc43)CC2)c1	n	n	n
CC(Oc1ccc(-c2ccccc2)c(F)c1)c1ccn(S(=O)(=O)c2ccc(Cl)cc2)n1 (stereo not drawn)	n	n	n
O=C(CCN1C(=O)C2C3C=CC(C4CC34)C2C1=O)Oc1cccc2cccnc12 (stereo not drawn)	n	n	u
O=C(O)CNC1=NCCC1	n	n	n
[O-][n+]1onc2c1CCC(=N/O)/C2=N\Nc1ccccc1	3.55µM	x	x
CCN1CCN(c2nc3c(c(=O)[nH]c(=O)n3C)n2CCCSc2ncccn2)CC1	n	n	n
CC(=O)Nc1cccc(-c2nnc(SCC(=O)N3CCCCC3)n2C)c1	n	n	n
CCC(C(=O)N1CCN(c2ccccc2OC)CC1)c1ccccc1 (stereo not drawn)	40µM	n	n
O=C(NC(=S)N1CCN(c2ccccn2)CC1)c1ccco1	11.2µM	x	x
CCCOc1ccc(N2C(=O)CC(N3CCN(C(=O)c4ccco4)CC3)C2=O)cc1 (stereo not drawn)	u	n	n
CCc1c(C(=O)Nc2ccc(OC)cc2)[nH]c(C)c1C(C)=O	n	n	n
